Assay outcomes from PubChem BioAssay.
ELG1 genotox: genotoxicity induction in ELG1-luciferase HEK293T cells; HEK293T ELG1-luciferase reporter, luminescence, 16 h; Potency, µM (series often up to 46 µM), inactives show at the top dose activity change, positive = activation, most hits filed as activators; actives 1.3% (n = 330,000); further: % of control where 0% means no effect; nearly all actives have a fitted effect of over 60% in size
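HEK293T cells expressing luciferase-tagged ELG1 were exposed to compound or DMSO vehicle for 16 hr at 37 °C and 5% CO2. Luciferase activity was then measured with ONE-Glo after 30 min at room temperature.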
Rab9 prom act: activators of Rab9 promoter; Huh7 Rab9 promoter-luciferase reporter, luminescence, 24 h; Potency, µM (highest dose often 9.22 µM), inactives show at the highest dose activation, negative = inhibition, usual class: activators; actives 2.8% (n = 320,000); further: % of control where 0% means no effect; nearly all actives have a fitted effect of over 60% in size
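Luminescence from Amplite-detected luciferase (10 minutes, ambient) reports Rab9 promoter activation. Before that, stable Rab9-luciferase Huh7 cells (1500/well, reduced-serum OP-MEM I plus 10% FBS) were exposed to compound for 24 hours at 37C.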
FLuc modulator: counter-screen for miR-21 project: firefly luciferase inhibitors or activators. P08659. purified FLuc, Km substrates, luminescence inhibition. Potency, µM (top dose mostly 57.5 µM), for inactives: at the highest dose activity change, negative = inhibition, usual class: inhibitors. actives 6.9% (n = 360,000). AID 588342;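 further: plate controls were vehicle for no effect and reference inhibitor for full effect; nearly all actives have a fitted effect of over 55% in size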
Target sequence (P08659 whole entry, looked up): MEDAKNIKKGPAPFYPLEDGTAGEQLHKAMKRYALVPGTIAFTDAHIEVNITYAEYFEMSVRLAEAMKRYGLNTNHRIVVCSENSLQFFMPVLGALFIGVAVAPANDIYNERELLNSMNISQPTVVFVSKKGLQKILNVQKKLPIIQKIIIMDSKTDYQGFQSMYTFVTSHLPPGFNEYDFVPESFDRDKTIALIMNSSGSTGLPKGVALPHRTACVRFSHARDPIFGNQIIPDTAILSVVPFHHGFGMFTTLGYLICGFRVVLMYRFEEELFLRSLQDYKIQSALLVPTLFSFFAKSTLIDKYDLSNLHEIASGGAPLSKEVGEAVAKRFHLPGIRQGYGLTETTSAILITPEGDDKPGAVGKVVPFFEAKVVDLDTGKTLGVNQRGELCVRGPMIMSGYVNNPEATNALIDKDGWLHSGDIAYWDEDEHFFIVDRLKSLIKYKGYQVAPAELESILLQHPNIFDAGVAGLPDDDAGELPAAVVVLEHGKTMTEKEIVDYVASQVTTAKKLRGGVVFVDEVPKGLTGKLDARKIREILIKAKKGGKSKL
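Purified P. pyralis luciferase (10nM final) with 10uM D-luciferin and 10uM ATP (Km levels) in 50mM Tris acetate pH 7.5, 10mM Mg acetate, 0.01% Tween-20, 0.05% BSA; qHTS 6-point titration, ~60 µM downward; luminescence read.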
NPC1 promoter act: NPC1 promoter activation; Huh7 NPC1 promoter luciferase reporter, 24 h; Potency, µM (doses to about 9.22 µM), for inactives: at the top dose activation, most hits filed as activators; actives 2.4% (n = 320,000); AID 485313; further: % of control where 0% means no effect; nearly all actives have a fitted effect of over 60% in size
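Luminescence from an NPC1 promoter-driven luciferase reporter in stably transfected Huh7 cells was measured after 24 h compound treatment at 37 °C, followed by 10 min ambient incubation with luciferase detection reagent.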
uPA generation: cell surface uPA generation inhibition; cell surface uPA generation assay, qHTS; Potency, µM (top dose mostly 38.3 µM), without a hit: at the highest dose activity change, negative = inhibition, actives largely listed as inhibitors; actives 0.31% (n = 330,000); AID 540303; active means well fitted inhibition curve with a large enough effect; inconclusive means small, poorly fitted or top-dose-only effect; inactive means no such curve, though single readings can be large or run the other way; tested in mouse RAW 264.7 cells; further: on the % scale 0 is the no-effect control and ±100 the full control effect; nearly all actives have a fitted effect of over 55% in size
SMN2 splice up: enhancers of SMN2 splice variant expression | Potency, µM (titrated, usually from 46.1 µM), for the others: at the top dose activity change, positive = activation, actives largely listed as activators | HEK293 SMN2-luciferase splicing reporter, luminescence, 30-36 h | actives 2.8% (n = 210,000); further: % of control where 0% means no effect; nearly all actives have a fitted effect of over 55% in size
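HEK293 cells carry an SMN2 minigene-luciferase reporter in which exon 7 inclusion puts luciferase in frame. Cells were seeded at 2000 cells/well, attached for 10-12 hours, then exposed to compounds for 30-36 hours at 37C before ONE-Glo luminescence.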
An asterisk follows results filed as active; u = inconclusive; x = no result given; [ ] = remark or other dose. Hits are enriched below; roughly 7.3% of the tested compounds scored in any of these assays. Unless noted, the call rests on the fitted dose curve; in most records, active means well fitted curve in the direction sought with a large enough effect; inconclusive means small, poorly fitted or top-dose-only effect, or another doubt; inactive means no such curve, though single readings can be large; an effect the other way counts as inactive or inconclusive. Potency means the concentration at half of the fitted maximal effect.

SMILES	ELG1 genotox	Rab9 prom act	FLuc modulator	NPC1 promoter act	uPA generation	SMN2 splice up
Cc1occc1C(=O)Nc1cccc(C(=O)O)c1	u	2.8µM*	9.5µM*	2.2µM*	x	u
O=C(COC(=O)c1ccccc1-c1nc2ccccc2s1)Nc1ccccc1C(F)(F)F	-3%	-5%	-18%	2%	8%	x
COc1cc(-c2ccccc2)nc(N)n1	16µM*	3.2µM*	u	u	x	1%
COc1cccc(C(=O)N/N=c2\sc3ccccc3n2C)c1	3%	-4%	u	1%	2%	18%
CC(C)Oc1ccc(/C=C/C(=O)NCC2COc3ccccc3O2)cc1 (configuration not stated)	-4%	-5%	15µM*	3%	1%	x
CCOC(=O)c1c(C)[nH]c(C)c1S(=O)(=O)NCC(=O)Nc1cccc(C#N)c1	x	x	-4%	x	x	x
CCC1CCCCN1C(=O)CCCOc1ccccc1 (configuration not stated)	13µM*	u	19µM*	u	7%	-2%
C=CCn1c(COc2ccccc2)nc2ccccc21	4%	16%	27µM*	14%	-7%	x
Cc1ccc(C(=O)N/N=C/c2cn(Cc3ccccc3)c3ccccc23)cn1	-1%	1%	12µM*	9%	u	x
Cc1cc(C)c(NC(=O)Nc2ccc3c(c2)OCO3)c(C)c1	u	26%	u	17%	3%	x
CC(C)(CN)CN	x	x	x	x	x	-5%[9.22 µM]
Cc1cccc(OCC(=O)O/N=C(\N)c2ccccn2)c1C	u	u	9.5µM*	u	2%	u
Cc1ccc2nc(C)c(C(=O)N/N=C/c3ccccc3[N+](=O)[O-])cc2c1	8%	11%	6.7µM*	5%	-3%	5%
CC(C)c1ccc(/C=C2\SC(=S)N(CC(=O)NCCCN3CCOCC3)C2=O)cc1	u	0%	1.3µM*	6%	-3%	x
c1ccc([C@H](CCN2CCCC2)c2ccccn2)cc1	x	x	x	x	x	-4%[9.22 µM]
CC(NC(=O)c1cccs1)C(S)c1ccccc1 (configuration not stated)	-5%	3%	0%	-2%	3%	x
C=CC[n+]1c(/C=C2\C=Cc3cc(C)ccc3N2CC)ccc2ccccc21	-12%	-38%	u	-41%	8.9µM*	-63%
Cc1ccc(-c2cc(C(=O)Nc3cnn(C(C)C)c3)no2)cc1	-1%	9%	u	13%	0%	x
Nn1c(SCc2ccccc2)nc2c(cnn2-c2ccccc2)c1=O	u	3.2µM*	11µM*	u	14%	13µM*
Cc1cc(C(=O)CSc2ncnc3ccccc23)c(C)n1C1CC1	0%	-6%	u	15%	5%	x
COCCn1c(C)cc(C2=NNC(=Nc3ccccc3F)SC2)c1C	u	0%	0.54µM*	u	1%	-31%
Cn1cnc2cc(NCc3ccc(Cl)cc3)ccc21	u	0.89µM*	17µM*	2.5µM*	1%	x
Cc1ccc(O)c(NC(=O)c2cc(-c3ccccc3)on2)c1	16µM*	15%	u	u	-8%	x
Fc1ccccc1NC(=S)Nc1ccc(Br)cc1	0%	2%	u	-4%	0%	x
CCCCNC(=O)CCC(=O)Nc1ccc2nc(N3CCOCC3)cc(C)c2c1	12%	u	15µM*	u	0%	21%
SMILES	ELG1 genotox	Rab9 prom act	FLuc modulator	NPC1 promoter act	uPA generation	SMN2 splice up
CC(C)n1cnnc1SCC(=O)Nc1ccc(N2CCCCC2)cc1	u	2%	6µM*	-3%	-10%	x
O/N=C(/CCc1ccccc1)c1ccc2c(c1)OCCO2	21µM*	2.8µM*	13µM*	4µM*	-1%	16µM*
Cc1cc(C)n(-c2ccc(C(=O)NCc3cccs3)cc2)n1	-3%	6%	-2%	5%	0%	13%
OC1c2ccccc2-c2nc3ccccc3cc21 (configuration not stated)	x	x	x	x	x	14µM*
O=C(c1cc(-c2ccc(Cl)c(Cl)c2)on1)N1CCCCCC1	u	2.8µM*	4.8µM*	2µM*	-2%	x
NC(=S)N/N=C\c1c[nH]c2ccccc12	x	x	x	x	x	-8%[9.22 µM]
COc1ccccc1NC(=O)CCCOc1cc(=O)n(C)c2ccccc12	x	x	2%	x	x	u
CCOC(=O)C1(CCc2ccccc2)CCN(C(=O)c2occc2C)CC1	-5%	-4%	-18%	-3%	-3%	x
O=C(Nc1ccc(Br)cc1)Nc1nc2c(s1)CCCCCC2	x	x	3%	x	x	x
COc1cccc(/C=N/NC(=O)c2nnn(-c3nonc3N)c2-c2cccs2)c1	-5%	1%	u	8%	-8%	x
O=C(Nc1cccc(Cl)c1)N1CCN(Cc2ccccc2)CC1	21µM*	u	15µM*	u	-2%	10µM*
COc1ccccc1NC(=O)COc1ccccc1	u	-4%	u	14%	-12%	-5%
O=C(COCc1cc(-c2cccs2)on1)NCc1ccc(Cl)cc1	x	x	-16%	x	x	x
COc1ccccc1C(CNC(=O)c1oc2ccccc2c1C)N1CCCC1 (configuration not stated)	-2%	-6%	24µM*	1%	-1%	x
Cn1ccnc1SCc1cn2cc(Br)ccc2n1	u	0.56µM*	3.8µM*	0.32µM*	-7%	u
COCC(=O)n1nc(-c2ccccc2)nc1NCc1ccc(N(C)C)cc1	u	u	17µM*	u	-1%	u
O=C(Nc1ccccn1)c1csc2c1CCCC2	7.3µM*	1.8µM*	6.7µM*	u	-7%	13µM*
Cc1ccc(Cl)cc1	x	x	x	x	x	-8%
O=C(Oc1cccc(Nc2ncnc3ccccc23)c1)c1ccccc1Cl	u	-8%	17µM*	-6%	-8%	-42%
O=C(COC(=O)c1ccco1)Nc1nc2ccccc2s1	10%	2%	u	-4%	-4%	9%
O=C(NCc1cccc(Cl)c1)c1cc2ccc3cccnc3c2[nH]1	x	x	-6%	x	x	x
CC(C)c1ccc(-c2nn(-c3ccccc3)cc2C(=O)NCC2CCCO2)cc1 (configuration not stated)	-9%	-11%	-12%	2%	3%	x
C(COC1CC2CC1C1C2CC2OC21)OC1CC2CC1C1C2CC2OC21 (configuration not stated)	x	x	x	x	0%	x
CCc1cccc(NC(=O)CSc2ncccc2C(=O)Oc2ccccc2Cl)c1	x	x	5%	x	x	x
